A selection: hits, their analogues and other compounds. The true share with any hit is near 2%.
Insulin prom inh = TRM-6 insulin promoter activity inhibition; TRM-6 cells (human fetal islet line), insulin promoter-eGFP reporter, imaging; reporter expression induced with tamoxifen; inhibition, % at 2 µM; 130,000 tested, 0.9% active;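 active = inhibition above the mean plus 3 SD, with well images judged a real hit on visual review, cut at about 60% in these data, passing the limit was not always enough; inconclusive = inhibition over the cutoff but images rejected on review; inactive = inhibition not above the cutoff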
Insulin prom up = MIN6 insulin promoter up-regulation; MIN6 insulin promoter-GFP reporter, high-content imaging; stronger effect = higher value; z-score at 5 µM; 190,000 tested, 0.3% active;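 active = z-score above 3 at 5 µM with at least 500 cells counted in the well; inconclusive = wells under 500 cells, flagged as cytotoxic or low count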
Autophagy mod = modulators of autophagy; AID 463193; 190,000 tested, 0.98% active; MEF GFP-LC3 puncta imaging; test concentration mostly 10 µM; calls only at 10 µM (by protocol);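 active = percentage of spot-positive cells more than 3 SD above its plate mean, without a fluorescence outlier flag or 80% toxicity; inconclusive = no clear call, values can overlap the other calls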;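 also: spot-positive cell cutoff set from DMSO-treated cells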
PERK inh = inhibitors of human PERK kinase; CHO PERK-DD fusion, SEAP luminescence translation reporter; 220,000 tested, 0.17% active; AID 1416; inhibition, % at 5.6 µM; Q9NZJ5;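 active = inhibition above the mean inhibition of all tested compounds plus 3 SD, set separately per screening campaign, cut at about 2.9% in these data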;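 also: PERK kinase domain activated by AP20187 dimerizer at 100 nM; 0% = DMSO with dimerizer and 100% = rapamycin at 8.4 µM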
eIF4E-4G inh = eIF4E/eIF4G interaction inhibition in translation initiation; TR-FRET eIF4E-eIF4GI(517-606) binding, 2 h; P63073+Q04637; AID 782; 220,000 tested, 0.37% active; inhibition, % at 21.7 µM;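 active = inhibition above about 30%, limit read from the data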;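 also: 0% = full FRET control wells and 100% = background wells lacking eIF4GI fragment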
An asterisk follows results filed as active; i = inactive; ? = inconclusive; / = not tested or not shown; + = active, no number; [ ] = dose if it differs, or a comment.

SMILES	Insulin prom inh	Insulin prom up	Autophagy mod	PERK inh	eIF4E-4G inh
Cc1cc(=O)[nH]c2c1c(C)nn2-c1ccccc1	61*	-0.29	i	1	0
O=C(CSc1ccsc1[N+](=O)[O-])Nc1cc(F)ccc1F	/	/	i	0	50*
COc1cccc(Nc2nc(-c3sc(NC(=O)c4ccccc4)nc3C)cs2)c1	/	-1.7	i	-1	-12
Cc1cccc(NC(=O)c2ccc(CN3CCc4ccccc4C3)cc2)c1C	-12	0.12	i	0	-2
CCOCCCNC(=O)C(NC(=O)c1ccc2c(c1)OCO2)c1ccccc1 (centres undefined)	/	-0.39	+	1	3
CCc1cccc(C)c1NC(=S)NCc1ccc2[nH]c(C)cc2c1	71*	-0.25	i	0	4
O=C(Oc1cccnc1)c1ccc([N+](=O)[O-])cc1	-17	0.34	i	1	8
COc1cc(Cl)c(C)cc1NC(=O)CN(C)Cc1cccc(OC)c1OC	/	3.4*	i	0	4
CCCCC1=CC2=CC(=O)C(C)(OC(=O)CC)C(=O)C2=CN1c1ccccc1 (centres undefined)	/	1.5	/	/	71*
O=C1Nc2ccccc2SC(c2ccccc2)C1O (centres undefined)	-9	1.8	i	0	36*
Cc1ccc(/C=C2\SC(=S)N(c3cccnc3)C2=O)o1	/	0.62	/	1	2
COc1ccc(NC(=S)NC(=O)CC(C)C)c(OC)c1	/	-0.89	i	0	-5
Cc1ccc(S(=O)(=O)n2c3ccc(Cl)cc3c3nc(C)sc32)cc1	80*	-1.1	i	0	2
O=S1(=O)N=C2CCCCCN2C(c2ccc(F)cc2)N1 (centres undefined)	/	0.04	i	-1	1
CC12CCC(C(=O)Nc3cc(Cl)ccc3Cl)(C/C1=N\O)C2(C)C (centres undefined)	-39	/	i	0	2
COc1cc2c(cc1OC)C(C)N(C(=O)c1ccc(Br)o1)CC2 (centres undefined)	6	0.01	i	-1	-1
Cc1ccccc1NC(=O)/C=C/c1cccs1	/	0.07	i	1	3
CSc1nc2n(n1)C(c1ccccn1)C1=C(CC(C)(C)CC1=O)N2 (centres undefined)	31	-0.27	i	1	-10
CC(=O)c1nnn(-c2c(F)cccc2F)c1C	/	0.04	/	3.1*	3
Clc1ccc2oc(-c3ccccn3)nc2c1	37	3*	i	1	-4
COc1ccc(COc2cc(-c3cccc(OC)c3)nc3ccc(NC(=O)c4cccnc4)cc23)cc1	15	/	+	-1	-1
C=C(C)CNC(=S)Nc1cccc(S(=O)(=O)NC2=NCCC2)c1	/	-0.13	i	0	0
CC1CCCCC12NC(=O)N(CC(=O)Nc1ccc(N3CCOCC3)cc1)C2=O (centres undefined)	/	0.63	i	0	-2
CC(=O)Nc1nc(N2C(=O)c3ccccc3C2=O)n(-c2ccccc2)n1	76*	0.48	i	0	4
C#CCN1C(=O)C(O)(CC(=O)c2ccc3c(c2)OCCO3)c2ccccc21 (centres undefined)	/	0.35	i	1	-2
SMILES	Insulin prom inh	Insulin prom up	Autophagy mod	PERK inh	eIF4E-4G inh
Cc1cccc(Cl)c1NNC(=O)Nc1c([N+](=O)[O-])c(C)nn1C	/	/	/	0	3
CCN1C(=O)C(F)(CC)C(=O)c2ccccc21 (centres undefined)	/	-0.34	i	0	-2
COc1ccc(/C=N/n2cnc3c([nH]c4ccc(Br)cc43)c2=O)cc1CN1CCOCC1	-11	-1	i	1	41*[fluorescence artefact?]
COCCOc1ccc(C(F)(F)F)cc1Nc1nc2ccccc2o1	/	0.2	i	-1	6
CCCn1ncc(CN2CCN(Cc3ccc(C)o3)C(CCO)C2)c1C (centres undefined)	/	-0.7	/	-1	-2
COc1ccc(NC(=O)c2ccc3c(=O)n(Cc4ccco4)c(=S)[nH]c3c2)c(OC)c1	4	0.04	i	0	-4
CCCCNC(=O)c1ccc(CS(=O)(=O)Cc2ccccc2F)o1	8	-0.31	i	2	-3
CCCCN1C(=O)/C(=C/C=C2\Oc3ccccc3N2CC)SC1=S	/	/	+	0	-2
c1ccc2oc(-c3ccn[nH]3)cc2c1	/	2.2	/	1	4
COC(=O)Sc1nnc(-c2ccc(Br)cc2)o1	19	0.49	i	0	70*
C(=N\NC1=Nc2cccc3cccc1c23)/c1ccccn1	-58	-1.5	i	0	-5
COc1ccc2c(C)cc3n[nH]c(=S)n3c2c1	/	-0.16	/	1	33*
O=C(CCC1CCCN(C(=O)C2=CCCCC2)C1)N1CCN(c2ccccn2)CC1 (centres undefined)	/	0.83	i	0	1
O=c1ccc(/C=C/c2ccccc2)nn1Cc1ccc(Cl)cc1Cl	/	0.11	i	1	-21
CCC1=Nc2cc(C(=O)NCCCOC)ccc2Sc2ccccc21	-94	-0.94	+	-1	-2
CC(C)N(C(=O)COC(=O)[C@H](C)NC(N)=O)c1ccccc1	/	0.21	i	0	1
N#C/C(C(=O)c1ccccc1)=C1/SC=C(N)N1c1ccccc1	-294	6*	i	1	0
CC1=C(C(=O)Nc2ccccc2C(F)(F)F)C(c2ccc(C)s2)NC(=S)N1 (centres undefined)	/	0.61	i	0	-3
CCCCOC(=O)Cn1c2ccc(OC)cc2c2nc3ccccc3nc21	-19	0.44	+	0	0
Cc1ccc(Nc2nc(N)nc(CN3CCN(Cc4ccc5c(c4)OCO5)CC3)n2)cc1Cl	/	-2.1	+	-2	11
COCCNC(=O)CS(=O)Cc1nc(-c2ccc(OC)cc2)oc1C (centres undefined)	/	0.52	+	1	-2
CCOc1ccc(Oc2ccc(-c3nnc(-c4ccccc4)o3)cc2[N+](=O)[O-])cc1	/	-0.68	+	0	-10
Cc1c2ccccc2nc2c(F)c(N(C)C)c(F)c(F)c12	-176	1.9	+	0	2
COc1ccc(C2=NC(=O)/C(=C\c3cc(OC)c(OC)c(OC)c3)O2)cc1	-20	3*	i	1	-6
CCCCCn1nc(-c2ccccc2)c2nc3ccccc3nc21	20	/	+	1	6
SMILES	Insulin prom inh	Insulin prom up	Autophagy mod	PERK inh	eIF4E-4G inh
CCN1CCN(c2ncnc3c2c(-c2ccccc2)cn3-c2ccc(F)cc2)CC1	0	/	+	0	1
Cn1c(-c2c(N)n(C3CCCC3)c3nc4ccccc4nc23)nc2ccccc21	-60	0.13	+	-1	1
Cc1ccc(C)c(N2CCN(CCCNC(=O)Cn3cccc3C(=O)c3ccccc3)CC2)c1	/	/	+	0	0
CSc1nc2ccccc2cc1/C=C(\C#N)c1ccc(Cl)c(Cl)c1	-31	-0.14	+	0	5
Cc1nc(NC(=O)c2ccccc2)sc1-c1csc(Nc2ccc(C(=O)O)cc2)n1	/	-0.16	/	1	35*
CCn1c(Oc2ccc(F)cc2)nc2c1c(=O)n(C)c(=O)n2C	65	/	i	0	-1
CC(=O)C1=C(O)C=C(c2ccco2)CC1c1ccco1 (centres undefined)	/	-0.28	i	0	-2
CC1COC(=O)C(NNc2ccc(Cl)c(Cl)c2)=N1 (centres undefined)	/	-0.43	i	1	1
Cc1cc(C)nc(N/C(=N\S(=O)(=O)Cc2ccccc2)Nc2ccccc2Br)n1	-107	-1.2	i	1	3

From PubChem
